Test results as given in PubChem BioAssay (Tox21).
Records with an inconclusive call do not appear. Activity calls are given as the source filed them. The call rests on the fitted dose curve; in most records, active means well fitted cell-killing curve with a large enough effect in the repeat runs; inconclusive means weak or mixed curves, or effect the other way; inactive means no such curve, though single readings can be large or run the other way.

experiment: qHTS assay to identify small molecule antagonists of the vitamin D receptor (VDR) signaling pathway - cell viability counter screen (AID 743225); conditions: VDR-bla HEK293T viability, CellTiter-Glo luminescence, 16 h; series mostly up to 61 µM; viability change, negative = cytotoxic: at the top concentration; further: nearly all actives have a fitted effect of over 50% in size
Text: U.S. Tox21 Program National Center for Advancing Translational Sciences [NCATS] NIH Chemical Genomics Center [NCGC] U.S. Environmental Protection Agency [EPA] National Institutes of Environmental Health Sciences [NIEHS] National Toxicology Program [NTP] U.S. Food and Drug Administration [FDA] Tox21 Assay Overview: The vitamin D receptor (VDR), a member of nuclear hormone receptor superfamily, plays a critical role in calcium homeostasis and bone metabolism. It is also involved in cell differentiation and growth, and thrombogenicity. To identify the compounds that inhibit VDR signaling, the VDR-UAS-bla HEK 293T cell line (Invitrogen, Carlsbad, CA, USA) containing a beta-lactamase reporter gene under the control of an upstream activator sequence (UAS) was used to screen the Tox21 10K compound library. The cytotoxicity of the Tox21 compound library against the VDR-bla cell line was tested in parallel by measuring the cell viability using CellTiter-Glo assay (Promega, Madison, WI) in the same wells.
Tox21 Assay Protocol Summary: VDR-bla cells were dispensed at 2,000 cells/5 uL of assay medium per well into black wall/clear-bottom 1536-well plates using a Multidrop Combi (Thermo Fisher Scientific, Waltham, MA) dispenser. After the assay plates were incubated at a 37C and 5% CO2 for 4 h, 23 nL of compounds dissolved in DMSO, positive controls or DMSO only was transferred to the assay plate by a Pintool station (Kalypsys, San Diego, CA), followed by addition of 1 uL of 1-alpha, 25-Dihydroxy Vitamin D3 (3 nM, final concentration in the wells) using a Bioraptr Flying Reagent Dispenser (FRD) workstation (Beckman Coulter, Indianapolis, IN). The plates were incubated at 37C and 5% CO2 for 16 h, and then 1 uL of LiveBLAzerTM B/G FRET substrate was added using a Bioraptr FRD. The plates were incubated at room temperature for 2 h and fluorescence intensity was measured by an Envision plate reader (PerkinElmer, Shelton, CT). For cell viability readout that measures cytotoxicity, 3 ul/well of CellTiter-Glo reagent was added into the assay plates using a Bioraptr FRD. After 30 min incubation at room temperature, the luminescence intensity in the plates was measured using a ViewLux plate reader (PerkinElmer).
On the % scale 0 is the no-effect control and ±100 the full control effect.

Compound | viability change, negative = cytotoxic
N#CCCCC(C#N)CCC#N (stereo not given) | -0.549% (inactive)
NCCOCCOCCN | -18.5% (inactive)
O=C(NC1CCN(CCc2c[nH]c3ccccc23)CC1)c1ccccc1 | -13.8% (inactive)
CC1(C)CC(=O)CC(C)(C)N1 | 8.21% (inactive)
CC(=O)c1ccc(Cl)c(Cl)c1Cl | -0.0138% (inactive)
OCCCO | -23.2% [at 78.8 µM] (inactive)
O=C1c2ccccc2C(=O)c2c1ccc(O)c2O | -15.6% (inactive)
O=C(OCCN1CCOCC1)c1cccnc1Nc1cccc(C(F)(F)F)c1 | -10.6% (inactive)
O=c1[nH]nc(-c2ccc([N+](=O)[O-])o2)o1 | -2.4% (inactive)
Oc1ccc(Oc2ccccc2)cc1 | -5.72% (inactive)
CCCCCCCCCCCCCCCCC(=O)O | 1.29% (inactive)
Nc1ccc(C(=O)Oc2ccccc2)c(O)c1 | 0.621% (inactive)
CC(C)CC(C)(C)C | -3.38% [at 78.8 µM] (inactive)
CC(=O)Nc1ccccc1O | 1.05% (inactive)
COc1cccc([C@H](O)C2CCN(CCc3ccc(F)cc3)CC2)c1OC | -5.57% (inactive)
CCC(=O)O[C@]1(C(=O)COC)[C@@H](C)C[C@H]2[C@@H]3CCC4=CC(=O)C=C[C@]4(C)C3(F)[C@@H](O)C[C@@]21C (stereo not given in full) | 7.2% (inactive)
Cc1c(Cl)cccc1Nc1ccccc1C(=O)O | 1.75% (inactive)
CCc1c(C)[nH]c2c1C(=O)C(CN1CCOCC1)CC2 (stereo not given) | 0.0026% (inactive)
Sc1nc(S)nc(S)n1 | 2.57% (inactive)
O=C(O)c1c2ccccc2cc2ccccc12 | 6.47% (inactive)

Compound | viability change, negative = cytotoxic
Cc1ccc(Cl)c(OCC(O)CNC(C)(C)C)c1 (stereo not given) | 0.845% (inactive)
O=C1OC(=O)C2CC=CCC12 (stereo not given) | 5.99% [at 78.8 µM] (inactive)
Cc1cc(C)c(C)c(O)c1 | -4.64% (inactive)
O=C(O)c1ccccc1[N+](=O)[O-] | 0% (inactive)
Nc1ccc(F)cc1F | 9.19% [at 78.8 µM] (inactive)
CC(=O)S[C@H](C(=O)N[C@H]1Cc2ccccc2[C@H]2CCC[C@@H](C(=O)O)N2C1=O)C(C)C | 0.0113% (inactive)
CCCCOC(=O)C(C)Oc1ccc(Oc2ccc(C(F)(F)F)cn2)cc1 (stereo not given) | 7.37% (inactive)
CC(C)=CCC[C@H](C)CCO | 3.47% (inactive)
CCOC(OCC)OCC | 5.71% (inactive)
CC(C(=O)O)c1ccc2c(c1)Cc1cccnc1O2 (stereo not given) | -4.77% (inactive)
Cc1cc(SC2=C(O)C[C@@](CCc3ccc(N)cc3)(C(C)C)OC2=O)c(C(C)(C)C)cc1CO | -2.14% (inactive)
CC(C)(C)c1cc(C=O)cc(C(C)(C)C)c1O | 0.311% (inactive)
O=C1CCCN1CCO | -9.62% (inactive)
c1ccc(CCNc2nc(-c3ccccc3)cs2)cc1 | 1.17% (inactive)
OCCc1ccncc1 | 15.3% (inactive)
O=C(Cl)c1cc(Cl)cc(Cl)c1 | 6.92% [at 78.8 µM] (inactive)
c1ccc(-c2ccc(-c3ccccc3)cc2)cc1 | -2.64% [at 28.5 µM] (inactive)
O=C(O)c1ccc2cc(O)ccc2c1 | 0% (inactive)
CCCCCCCCC(=O)OCC(C)OC(=O)CCCCCCCC (stereo not given) | 0.654% [at 78.8 µM] (inactive)
COC(=O)/C=C/C(C)=C\C=C\C(C)=C\C=C\C=C(C)\C=C\C=C(C)\C=C\C(=O)O | -21.2% (inactive)
